# Records with an inconclusive call do not appear. Entries that show only a call come without a potency. Active and inactive are the calls of the source. Calls follow the shape of the dose curve; as a rule, active = well fitted activation curve with a large enough effect; inconclusive = small, poorly fitted or top-dose-only effect; inactive = no such curve, though single readings can be large or run the other way.
# Assay: qHTS assay for re-activators of p53 using a Luc reporter: Hit Validation with no p53 Expressed
# Conditions: p53-null cells, luciferase reporter counter-screen; series mostly up to 46.1 µM
# Summary of the method: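 Counter-screen of primary hits in a cell line not transfected with p53, in Opti-MEM with 10% FBS; compounds at several concentrations (10 mM stock, 1:5; top 46.1 µM in well), 24 h at 37 deg C, 5% CO2. Luminescence read after 10 min with Amplite reagent.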
# Potency is read from the fitted curve at half-maximal effect.
row,Compound,Potency
1,COc1ccc(C2/C(=C(/O)c3ccc(C)cc3)C(=O)C(=O)N2CCCN2CCOCC2)cc1 (centres undefined),inactive
2,Nn1cnnc1N/N=C\c1ccc(-c2ccccc2[N+](=O)[O-])o1,inactive
3,O=C(N/N=C/c1cccs1)c1n[nH]c2c1CCC2,inactive
4,Cc1ccc2nc(-c3ccc(NC(=O)COC(=O)c4ccc(Br)o4)cc3)sc2c1,inactive
5,O=C(O)/C=C/c1nc(-c2ccccc2)n2ccccc12,inactive
6,O=C(CN1C(=O)COc2ccccc21)Nc1ccc(F)cc1,inactive
7,Cc1nn2cc(-c3ccc(-c4ccccc4)cc3)nc2s1,731 nM (active)
8,COc1ccc(-c2nnc(SCC(=O)/C(C#N)=C(\C)N)o2)cc1,inactive
9,Cc1cc(NC(=O)c2c(F)c(F)c(F)c(F)c2F)no1,inactive
10,Cc1cc(/C=C2/C(=O)NN(c3ccccc3)C2=O)c(C)n1-c1cccc(O)c1,inactive
11,CCN(CC)C(=O)CSc1ncnc2c(-c3cccs3)nsc12,inactive
12,CC(C)(C)c1ccc(/C=N/Nc2ccc(C(=O)O)cc2)cc1,inactive
13,O=C(NC(=S)Nc1cccc(O)c1)C1CCCCC1,inactive
14,c1nc(C2CCCCC2)cc2cc3c(cc12)OCO3,inactive
15,O=C(NOCc1ccccc1)c1ccccc1,inactive
16,CC(C)c1ccc(OCC(=O)NC(C)c2ccccc2)cc1 (centres undefined),inactive
17,COc1ccccc1NC(CC(=O)c1ccccc1)C(=O)OCC(=O)c1ccc(C)cc1 (centres undefined),inactive
18,COc1cc(/C=N/Nc2nc3ccccc3s2)ccc1OC(=O)c1ccccc1F,inactive
19,O=C(NC1CC1)c1cccc(NC(=O)c2cn3ccccc3n2)c1,inactive
20,Cc1cc(NC(c2cccnc2)c2ccc3cccnc3c2O)no1 (centres undefined),inactive

row,Compound,Potency
1,O=C(N/N=C/c1ccccc1O)C1CC(=O)N(c2ccc(Cl)cc2)C1 (centres undefined),inactive
2,OCCNc1nc(NCc2ccccc2)c2ccccc2n1,inactive
3,Cc1ccc2cc3c(N)c(C(=O)N4CCOCC4)sc3nc2c1,inactive
4,COC(=O)Cc1n[nH]c(=S)[nH]c1=O,inactive
5,COc1ccc2c(=O)c(-c3nc(C)cs3)coc2c1,inactive
6,Cc1ccc(OCC(=O)Nc2ccc(Cl)cc2)c([N+](=O)[O-])n1,inactive
7,COc1ccc(C(=O)N/N=C(\C)c2ccccn2)cc1OC,inactive
8,O=C(Nc1nc(-c2ccco2)c(-c2ccco2)s1)c1ccc(F)cc1F,inactive
9,O=C(NCCC1=CCCCC1)c1ccc(F)c(S(=O)(=O)N2CCOCC2)c1,inactive
10,CC(C)NC(=S)N1CCN(S(C)(=O)=O)CC1,inactive
11,O=C(COC(=O)c1ccc(-c2nnc(-c3ccccc3)o2)cc1)c1ccccc1,146 nM (active)
12,Cc1ccc(CSc2nc3ccncc3[nH]2)cc1,inactive
13,CCOC(=O)C1CCN(S(=O)(=O)Cc2ccccc2)C1=O (centres undefined),inactive
14,Cc1ncsc1C(=O)Nc1nc2c(s1)CCCC2,inactive
15,CC12CCC(C(=O)N(CSC(=S)N/N=C\c3ccccc3O)C1=O)C2(C)C (centres undefined),inactive
16,O=C(CC(Nc1ccc(F)cc1)C(=O)OCC(=O)c1cccs1)c1ccccc1 (centres undefined),inactive
17,Cc1ccc(-c2cc3nc(C)cc(NCc4ccco4)n3n2)cc1,inactive
18,Cc1cnc(C(=O)OCC(=O)c2csc(N3CCCCC3)n2)cn1,inactive
19,COc1ccccc1N=Nc1[nH]c2ccc(C)cc2c1O,inactive
